# In the supplement of paper PMC4022240:
# ± gives the standard deviation.
# Columns and labels:
# Test in all cases: peptide microarray binding signal (635 nm), min-max normalized on array (fraction of array maximum); higher = stronger binding
# [1] = molecular target: T1, HaloTag-ATRX ADD domain (163-292)
# T1 chain: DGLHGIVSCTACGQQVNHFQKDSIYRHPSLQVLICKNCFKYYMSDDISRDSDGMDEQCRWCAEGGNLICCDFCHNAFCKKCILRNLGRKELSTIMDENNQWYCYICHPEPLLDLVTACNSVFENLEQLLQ
# Outline: (§1)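 For each library, binding signal was taken as the triplicate-spot mean intensity and then min-max scaled. Spots of histone 13-mer peptide–cellulose conjugates on nitrocellulose, printed in triplicate with a Cy3 tracer, were probed for 1 h at 4°C with either biotin-labelled HaloTag reader fusions (10 nM to 1 μM) and streptavidin-Alexa Fluor 647 or rabbit histone antibodies (1:10,000 to 1:2,000) and anti-rabbit Alexa 647. Readout at 635 nm came from an Axon GenePix 4000B.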
# [2] = molecular target: HaloTag-ING2 PHD (mouse Ing2 200-280)
# Outline: as §1
# [3] = molecular target: anti-H3K4me3 antibody ab8580
# Outline: as §1
# [4] = molecular target: anti-H3K9me3 antibody ab8898
# Outline: as §1
# [5] = peptide region: H3 11-23, peptide modifications: H3R17me2a H3K18me1, binder concentration: 1:2,000 dilution
# [6] = peptide region: H3 11-23, peptide modifications: H3R17me2a H3K18me1, binder concentration: 1:10,000 dilution
# [7] = peptide region: H3 11-23, peptide modifications: H3R17me2a H3K18me2, binder concentration: 1:2,000 dilution
# [8] = peptide region: H3 11-23, peptide modifications: H3R17me2a H3K18me2, binder concentration: 1:10,000 dilution
# [9] = peptide region: H3 11-23, peptide modifications: H3R17cit H3K18me1, binder concentration: 1:2,000 dilution
# [10] = peptide region: H3 11-23, peptide modifications: H3R17cit H3K18me1, binder concentration: 1:10,000 dilution
# [11] = peptide region: H3 11-23, peptide modifications: H3R17me2a, binder concentration: 1:2,000 dilution
# [12] = peptide region: H3 11-23, peptide modifications: H3R17me2a, binder concentration: 1:10,000 dilution
# [13] = peptide region: H3 11-23, peptide modifications: H3R17me2a H3K18me3, binder concentration: 1:2,000 dilution
# [14] = peptide region: H3 11-23, peptide modifications: H3R17me2a H3K18me3, binder concentration: 1:10,000 dilution
# [15] = peptide region: H3 20-32, binder concentration: 1:2,000 dilution
# [16] = peptide region: H3 20-32, binder concentration: 1:10,000 dilution
# [17] = peptide region: H3 11-23, peptide modifications: H3R17me2s, binder concentration: 1:2,000 dilution
# [18] = peptide region: H3 11-23, peptide modifications: H3R17me2s, binder concentration: 1:10,000 dilution
# [19] = peptide region: H3 11-23, peptide modifications: H3R17me1 H3K18me3, binder concentration: 1:2,000 dilution
# [20] = peptide region: H3 11-23, peptide modifications: H3R17me1 H3K18me3, binder concentration: 1:10,000 dilution
# [21] = peptide region: H3 11-23, peptide modifications: H3R17me2a H3K18ac, binder concentration: 1:2,000 dilution
# [22] = peptide region: H3 11-23, peptide modifications: H3R17me2a H3K18ac, binder concentration: 1:10,000 dilution
# [23] = peptide region: H3 11-23, peptide modifications: H3R17cit H3K18me2, binder concentration: 1:2,000 dilution
# [24] = peptide region: H3 11-23, peptide modifications: H3R17cit H3K18me2, binder concentration: 1:10,000 dilution
binder,measurement,setting,value
TGGKAPRKQLATK [H3 11-23 T G G K A P Rme2a Kme Q L A T K],peptide microarray binding signal,"[1]; peptide region: H3 11-23, peptide modifications: H3R17me2a H3K18me1, binder concentration: 50 nM",0.0073 ± 0.00016
same,peptide microarray binding signal,"[1]; peptide region: H3 11-23, peptide modifications: H3R17me2a H3K18me1, binder concentration: 500 nM",0.0126 ± 0.0004
same,peptide microarray binding signal,"[2]; peptide region: H3 11-23, peptide modifications: H3R17me2a H3K18me1, binder concentration: 10 nM",0.00949 ± 0.00068
same,peptide microarray binding signal,"[2]; peptide region: H3 11-23, peptide modifications: H3R17me2a H3K18me1, binder concentration: 100 nM",0.0322 ± 0.008
same,peptide microarray binding signal,[3]; [5],0.00823 ± 0.0013
same,peptide microarray binding signal,[3]; [6],0.00496 ± 0.00085
same,peptide microarray binding signal,[4]; [5],0.00281 ± 0.00028
same,peptide microarray binding signal,[4]; [6],0.00173 ± 1.7e-05
TGGKAPRKQLATK [H3 11-23 T G G K A P Rme2a Kme2 Q L A T K],peptide microarray binding signal,"[1]; peptide region: H3 11-23, peptide modifications: H3R17me2a H3K18me2, binder concentration: 50 nM",0.00937 ± 0.0035
same,peptide microarray binding signal,"[1]; peptide region: H3 11-23, peptide modifications: H3R17me2a H3K18me2, binder concentration: 500 nM",0.011 ± 0.00034
same,peptide microarray binding signal,"[2]; peptide region: H3 11-23, peptide modifications: H3R17me2a H3K18me2, binder concentration: 10 nM",0.0112 ± 0.0018
same,peptide microarray binding signal,"[2]; peptide region: H3 11-23, peptide modifications: H3R17me2a H3K18me2, binder concentration: 100 nM",0.0143 ± 0.00077
same,peptide microarray binding signal,[3]; [7],0.00423 ± 0.00094
same,peptide microarray binding signal,[3]; [8],0.0032 ± 0.00019
same,peptide microarray binding signal,[4]; [7],0.00186 ± 6.1e-05
same,peptide microarray binding signal,[4]; [8],0.001787 ± 1.7e-05
TGGKAPRKQLATK [H3 11-23 T G G K A P Rcit Kme Q L A T K],peptide microarray binding signal,"[1]; peptide region: H3 11-23, peptide modifications: H3R17cit H3K18me1, binder concentration: 50 nM",0.00524 ± 6.5e-05
same,peptide microarray binding signal,"[1]; peptide region: H3 11-23, peptide modifications: H3R17cit H3K18me1, binder concentration: 500 nM",0.009239 ± 4.5e-05
same,peptide microarray binding signal,"[2]; peptide region: H3 11-23, peptide modifications: H3R17cit H3K18me1, binder concentration: 10 nM",0.00382 ± 0.00016
same,peptide microarray binding signal,"[2]; peptide region: H3 11-23, peptide modifications: H3R17cit H3K18me1, binder concentration: 100 nM",0.014 ± 0.0031
same,peptide microarray binding signal,[3]; [9],0.00383 ± 0.00052
same,peptide microarray binding signal,[3]; [10],0.0028 ± 0.00018
same,peptide microarray binding signal,[4]; [9],0.000846 ± 5.8e-05
same,peptide microarray binding signal,[4]; [10],0.000807
TGGKAPRKQLATK [H3 11-23 T G G K A P Rme2a K Q L A T K],peptide microarray binding signal,"[1]; peptide region: H3 11-23, peptide modifications: H3R17me2a, binder concentration: 50 nM",0.0047 ± 0.00017
same,peptide microarray binding signal,"[1]; peptide region: H3 11-23, peptide modifications: H3R17me2a, binder concentration: 500 nM",0.00767 ± 0.00072
same,peptide microarray binding signal,"[2]; peptide region: H3 11-23, peptide modifications: H3R17me2a, binder concentration: 10 nM",0.00328 ± 9.3e-05
same,peptide microarray binding signal,"[2]; peptide region: H3 11-23, peptide modifications: H3R17me2a, binder concentration: 100 nM",0.00921 ± 0.0033
same,peptide microarray binding signal,[3]; [11],0.001001 ± 8.5e-06
same,peptide microarray binding signal,[3]; [12],0.000742
same,peptide microarray binding signal,[4]; [11],0.00116 ± 7.7e-05
same,peptide microarray binding signal,[4]; [12],0.00156 ± 3e-05
TGGKAPRKQLATK [H3 11-23 T G G K A P Rme2a Kme3 Q L A T K],peptide microarray binding signal,"[1]; peptide region: H3 11-23, peptide modifications: H3R17me2a H3K18me3, binder concentration: 50 nM",0.0133 ± 0.00073
same,peptide microarray binding signal,"[1]; peptide region: H3 11-23, peptide modifications: H3R17me2a H3K18me3, binder concentration: 500 nM",0.0186 ± 0.0037
same,peptide microarray binding signal,"[2]; peptide region: H3 11-23, peptide modifications: H3R17me2a H3K18me3, binder concentration: 10 nM",0.0148 ± 0.0037
same,peptide microarray binding signal,"[2]; peptide region: H3 11-23, peptide modifications: H3R17me2a H3K18me3, binder concentration: 100 nM",0.0224 ± 0.0093
same,peptide microarray binding signal,[3]; [13],0.284 ± 0.098
same,peptide microarray binding signal,[3]; [14],0.305 ± 0.1
same,peptide microarray binding signal,[4]; [13],0.0475 ± 0.015
same,peptide microarray binding signal,[4]; [14],0.0213 ± 0.0043
LATKAARKSAPAT [H3 20-32 L A T K A A R K S A P A T],peptide microarray binding signal,"[1]; peptide region: H3 20-32, binder concentration: 50 nM",0.00505 ± 0.00047
same,peptide microarray binding signal,"[1]; peptide region: H3 20-32, binder concentration: 500 nM",0.00533 ± 9e-05
same,peptide microarray binding signal,"[2]; peptide region: H3 20-32, binder concentration: 10 nM",0.00806 ± 9.3e-05
same,peptide microarray binding signal,"[2]; peptide region: H3 20-32, binder concentration: 100 nM",0.0106 ± 0.00016
same,peptide microarray binding signal,[3]; [15],0.00249 ± 7e-05
same,peptide microarray binding signal,[3]; [16],0.00262 ± 4e-05
same,peptide microarray binding signal,[4]; [15],0.000982 ± 2.1e-05
same,peptide microarray binding signal,[4]; [16],0.00167
TGGKAPRKQLATK [H3 11-23 T G G K A P Rme2s K Q L A T K],peptide microarray binding signal,"[1]; peptide region: H3 11-23, peptide modifications: H3R17me2s, binder concentration: 50 nM",0.00332 ± 8.4e-05
same,peptide microarray binding signal,"[1]; peptide region: H3 11-23, peptide modifications: H3R17me2s, binder concentration: 500 nM",0.00543 ± 0.00073
same,peptide microarray binding signal,"[2]; peptide region: H3 11-23, peptide modifications: H3R17me2s, binder concentration: 10 nM",0.003163 ± 1.7e-05
same,peptide microarray binding signal,"[2]; peptide region: H3 11-23, peptide modifications: H3R17me2s, binder concentration: 100 nM",0.00411 ± 0.00034
same,peptide microarray binding signal,[3]; [17],0.001 ± 5.2e-05
same,peptide microarray binding signal,[3]; [18],0.00108
same,peptide microarray binding signal,[4]; [17],0.00128 ± 0.00017
same,peptide microarray binding signal,[4]; [18],0.0011 ± 4e-05
TGGKAPRKQLATK [H3 11-23 T G G K A P Rme Kme3 Q L A T K],peptide microarray binding signal,"[1]; peptide region: H3 11-23, peptide modifications: H3R17me1 H3K18me3, binder concentration: 50 nM",0.0105 ± 0.00069
same,peptide microarray binding signal,"[1]; peptide region: H3 11-23, peptide modifications: H3R17me1 H3K18me3, binder concentration: 500 nM",0.0187 ± 0.002
same,peptide microarray binding signal,"[2]; peptide region: H3 11-23, peptide modifications: H3R17me1 H3K18me3, binder concentration: 10 nM",0.00901 ± 0.00033
same,peptide microarray binding signal,"[2]; peptide region: H3 11-23, peptide modifications: H3R17me1 H3K18me3, binder concentration: 100 nM",0.014 ± 0.0016
same,peptide microarray binding signal,[3]; [19],0.468 ± 0.19
same,peptide microarray binding signal,[3]; [20],0.29 ± 0.07
same,peptide microarray binding signal,[4]; [19],0.0548 ± 0.023
same,peptide microarray binding signal,[4]; [20],0.0168 ± 0.0037
TGGKAPRKQLATK [H3 11-23 T G G K A P Rme2a Kac Q L A T K],peptide microarray binding signal,"[1]; peptide region: H3 11-23, peptide modifications: H3R17me2a H3K18ac, binder concentration: 50 nM",0.00671 ± 0.00026
same,peptide microarray binding signal,"[1]; peptide region: H3 11-23, peptide modifications: H3R17me2a H3K18ac, binder concentration: 500 nM",0.0144 ± 0.001
same,peptide microarray binding signal,"[2]; peptide region: H3 11-23, peptide modifications: H3R17me2a H3K18ac, binder concentration: 10 nM",0.00967 ± 0.00055
same,peptide microarray binding signal,"[2]; peptide region: H3 11-23, peptide modifications: H3R17me2a H3K18ac, binder concentration: 100 nM",0.0188 ± 0.0034
same,peptide microarray binding signal,[3]; [21],0.00549 ± 0.00049
same,peptide microarray binding signal,[3]; [22],0.0302 ± 0.033
same,peptide microarray binding signal,[4]; [21],0.00273 ± 0.00027
same,peptide microarray binding signal,[4]; [22],0.00427 ± 0.0013
TGGKAPRKQLATK [H3 11-23 T G G K A P Rcit Kme2 Q L A T K],peptide microarray binding signal,"[1]; peptide region: H3 11-23, peptide modifications: H3R17cit H3K18me2, binder concentration: 50 nM",0.00542 ± 6.7e-05
same,peptide microarray binding signal,"[1]; peptide region: H3 11-23, peptide modifications: H3R17cit H3K18me2, binder concentration: 500 nM",0.0117 ± 0.00022
same,peptide microarray binding signal,"[2]; peptide region: H3 11-23, peptide modifications: H3R17cit H3K18me2, binder concentration: 10 nM",0.00806 ± 0.00083
same,peptide microarray binding signal,"[2]; peptide region: H3 11-23, peptide modifications: H3R17cit H3K18me2, binder concentration: 100 nM",0.0217 ± 0.0032
same,peptide microarray binding signal,[3]; [23],0.0091 ± 0.0018
same,peptide microarray binding signal,[3]; [24],0.00548 ± 0.00043
same,peptide microarray binding signal,[4]; [23],0.000921 ± 7.2e-05
same,peptide microarray binding signal,[4]; [24],0.000865 ± 2.4e-05
